Test results published in the supplement of paper PMC4894684.
Where a name gives a salt, the structure may show the parent alone. ± gives the standard deviation of the averaged measurements. In all, about 1,000 compounds went through this assay and about 15 (2%) showed an effect of 50% or more. Many of the other results were omitted from the sample, so strong results are more common in it than they were.

Each molecule was assayed on HFF (assay: uninfected host cell viability relative to vehicle control; higher = less host cell toxicity). Conditions: 5 µM; 72 h; oxygen 21 %.

SMILES	uninfected host cell viability
CC[C@]1(O)C[C@H]2CN(CCc3c([nH]c4ccccc34)[C@@](C(=O)OC)(c3cc4c(cc3OC)N(C=O)[C@H]3[C@@](O)(C(=O)OC)[C@H](OC(C)=O)[C@]5(CC)C=CCN6CC[C@]43[C@@H]65)C2)C1 [Vincristine sulfate]	68 ± 2.9%
CCOC(=O)c1ccc(OC(=O)CCCCCNC(=N)N)cc1 [Gabexate mesylate]	89.8 ± 11%
Cc1oncc1C(=O)Nc1ccc(C(F)(F)F)cc1 [Leflunomide]	93.41 ± 0.27%
O=C(Nc1cc(C(F)(F)F)cc(C(F)(F)F)c1)c1cc(Cl)ccc1O	46.8 ± 2.5%
O=C1C(Cl)=C(NCCN2CCOCC2)C(=O)c2ncccc21	34.44 ± 0.16%
CN1Cc2c(C(=O)OC(C)(C)C)ncn2-c2ccsc2C1=O	97.9 ± 4.9%
C=C1C(=O)O[C@@H]2/C=C(\C)CC/C=C(\C)CC[C@@H]12 [Costunolide]	114 ± 2.7%
CCC(=O)NC[C@H](Cc1ccc(OCCc2nc(-c3ccccc3)oc2C)cc1)N/C(C)=C\C(=O)c1ccc(C(F)(F)F)cc1	102 ± 1.4%
CCCCCCCCCCCCCCCC(=O)C(F)(F)F	91.66 ± 0.55%
N[C@H](C(=O)O)c1ccc(O)c(C(=O)O)c1 [(S)-3-Carboxy-4-hydroxyphenylglycine]	83.1 ± 0.11%
CCOC(=O)c1c(C)[nH]c2ccc3c(c12)CN1CCc2cc(OC)ccc2C1O3 (stereo not drawn)	96.1 ± 2.8%
COc1ccc(-c2nc(-c3ccc(-c4cccc(Cl)c4)o3)[nH]c2-c2ccc(OC)cc2)cc1 [Neurodazine]	80.3 ± 5.1%
OC1CCC(Nc2nc(-c3ccccc3)nc3[nH]ccc23)CC1 (stereo not drawn)	85.37 ± 0.31%
Nc1ncnc2n[nH]c(Nc3ccc(F)cc3)c12	80.93 ± 0.35%
CN(CC[C@@H](Oc1ccc(-c2ccccc2)cc1)c1ccc(F)cc1)CC(=O)O [ALX 5407 hydrochloride]	89.7 ± 7.4%
N[C@@H](CC(=O)Nc1ccc(Oc2cc(F)c(F)cc2Br)cc1)C(=O)O	95 ± 0.96%
CCCCCCNC(=O)Nc1ccc(S(=O)(=O)Nc2ccc(CCNC[C@H](O)COc3ccc(O)cc3)cc2)cc1	83.4 ± 2.5%

SMILES	uninfected host cell viability
Cc1ccccc1N1CCN(S(=O)(=O)C[C@]23CC[C@H](C[C@@H]2NC(=O)[C@@H](N)CCS(C)(=O)=O)C3(C)C)CC1 [L-368,899 hydrochloride]	87.07 ± 0.83%
O=C(O)CC/C=C\C[C@H]1CO[C@@H](c2ccccc2Cl)O[C@H]1c1ccccc1O	98.6 ± 1.1%
O=c1ncccn1[C@@H]1O[C@H](CO)[C@@H](O)[C@H]1O [Zebularine]	90.802 ± 0.032%
COc1ccc(OC)c2c(=S)c3ccccc3[nH]c12	76.9 ± 3.1%
COc1cc2c(Nc3ccc(NC(=O)c4ccccc4)cc3)ncnc2cc1OCCCN1CCOCC1	64.74 ± 0.56%
O=C(c1ccc(Nc2nccc(-c3cc4ccccc4s3)n2)cc1)N1CCC(N2CCCC2)CC1	14.9 ± 0.68%
CCCCCCCCCCCCCCCC(=O)O[C@H](CC(=O)O)C[N+](C)(C)C (racemic) [(±)-Palmitoylcarnitine chloride]	89.8 ± 4.6%
Oc1nc(-c2ccc(C(F)(F)F)cc2)nc2c1CSCC2	83.2 ± 2.4%
Nc1nc2c(nc(Br)n2[C@@H]2O[C@@H]3COP(=O)(O)O[C@H]3[C@H]2O)c(=O)[nH]1 [8-Bromo-cGMP, sodium salt]	89.8 ± 1.7%
CC(C)c1ccccc1S(=O)(=O)c1cc(N)c2ncccc2c1[N+](=O)[O-]	73.2 ± 0.84%
COc1cc(CNC(=O)CCCC/C=C/C(C)C)ccc1O [(E)-Capsaicin]	88.13 ± 0.59%
Nc1c(Br)cc(Br)cc1CN[C@H]1CC[C@H](O)CC1 [Ambroxol hydrochloride]	83.8 ± 1.4%
COC(=O)C1=C(C)NC(C)=C(C(=O)NCCCN2CCC(c3ccccc3)(c3ccccc3)CC2)C1c1ccc([N+](=O)[O-])cc1 (stereo not drawn)	81.9 ± 1.8%
CC(=O)OCCNC(=O)c1cccnc1 [N-[2-(Acetoxy)ethyl]-3-pyridinecarboxamide]	82.8 ± 3.4%
CN(C)CCCn1cc(C2=C(c3c[nH]c4ccccc34)C(=O)NC2=O)c2ccccc21	62.3 ± 1.5%
N[C@@H](CSS(=O)(=O)O)C(=O)O [S-Sulfo-L-cysteine sodium salt]	99.5 ± 1.1%
